Shown are actives, neighbours in structure and some others; about 4.7% of the full set was active somewhere.
SKKanGAS inh: blocks kanamycin growth of S. pyogenes SKKanGAS strain | inhibition, % at 7.5 µM | BacTiter-Glo, 6 h | 1.3% of 300,000 active;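 active = mean replicate score, as percent of positive control median, at least 50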;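 note: strain carries kanamycin resistance gene driven by streptokinase promoter and grows in 40 µg/ml kanamycin; loss of luminescence reflects streptokinase promoter inhibition or plain growth inhibition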
Calb FLC: C. albicans growth modulation with fluconazole; C. albicans CaCi-2 (fluconazole-resistant clinical isolate) + fluconazole, Alamar Blue growth, 48 h; growth inhibition, % (concentration not given with the values); 0.57% of 300,000 active;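 active = growth inhibition above about 58% in most replicates, limit read from the data, passing the limit was not always enough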;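 note: all wells also contain fluconazole at 8 µg/ml as a sub-toxic cotreatment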
tim10-1 inh: growth inhibitors of tim10-1 mutant yeast. S. cerevisiae tim10-1 ts strain growth, BacTiter-Glo, 24 h. inhibition, % at 20 µM. 2.2% of 330,000 active. AID 463190;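 active = inhibition of at least 40%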;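 note: mutant grown at 25 °C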
tim23-1 inh: inhibits growth of tim23-1 mutant yeast. S. cerevisiae tim23-1 growth, BacTiter-Glo luminescence, 24 h. inhibition, % at 20 µM. 1.3% of 330,000 active;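 active = growth inhibition of the mutant yeast at or above 50%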;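 note: temperature-sensitive mutant grown at 25 °C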
TIM10 inh: inhibits growth of TIM10 yeast strain; S. cerevisiae TIM10 strain growth, BacTiter-Glo luminescence, 24 h; inhibition, % at 10 µM; 1.4% of 330,000 active;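 active = inhibition of 40% or more at the single tested concentration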;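 note: wild-type TIM10 isogenic control strain grown at permissive 25 °C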
PfHsp90 set2: growth inhibition of yeast expressing Plasmodium Hsp90; inhibition, % at 9.4 µM; S. cerevisiae expressing PfHsp90, BacTiter-Glo ATP, 48 h; yeast lacking PDR1 and PDR3 efflux regulators; 0.32% of 310,000 active;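 active = every replicate shows inhibition above about 80%, whatever the replicate mean, limit read from the data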
tim10-1 confirm: tim10-1 yeast growth inhibition, confirmed; shares compounds with tim10-1 inh; S. cerevisiae tim10-1 ts strain growth, BacTiter-Glo, 24 h; inhibition, % at 20 µM; 56% of 7,400 active; AID 463213;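 active = inhibition of yeast growth at or above a set limit in either of two repeat tests at 20 µM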;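 note: tim10-1 mutant grown at permissive 25 °C to find synthetic lethal compounds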
Hits are given with their value; – = inactive; · = no result given.

SMILES	SKKanGAS inh	Calb FLC	tim10-1 inh	tim23-1 inh	TIM10 inh	PfHsp90 set2	tim10-1 confirm
Cc1ccc(C)c(-c2nc3ccc(N)cc3[nH]2)c1	–	–	–	–	–	–	·
CCC(C)NC(=O)c1cc2c(=O)[nH]c3ccc(C)cc3c2s1 (stereo not given)	–	–	–	–	–	–	·
CCCCOC(=O)c1ccc(NC(=O)COC(=O)CSc2nc(C)cc(C)n2)cc1	–	–	45.7	–	–	–	–
Cc1cc(NS(=O)(=O)c2ccccc2)c([N+](=O)[O-])cc1C	–	–	41	–	–	–	–
O=C(Nc1ccc(Cl)cc1)NC1CCCCC1Cc1ccco1 (stereo not given)	–	–	47	–	–	–	41
O=C(CSc1nnnn1-c1ccccc1)N1CCCc2ccccc21	–	–	43	–	–	–	–
C[C@@H]1CC[C@]2(C(=O)O)CC[C@]3(C)C(=CCC4[C@]56CC[C@@](O)(OC5)C(C)(C)C6CC[C@]43C)C2[C@H]1C (stereo not given in full)	·	·	–	–	–	–	·
Cc1cc(S(=O)(=O)NCCCN2CCOCC2)c(Cl)cc1Cl	–	–	–	–	–	–	·
Cn1c2ccccc2c(=O)c2ccc(C#CC3(O)CCCCC3)cc21	63	–	47	–	–	–	34
Cc1ccc(NC(=O)CCc2nc3sc4c(c3c(=O)[nH]2)CCCC4)c(Br)c1	–	–	–	–	–	–	·
CCOC(=O)c1ccc(NC(=O)Cn2ncc(Cl)c(Cl)c2=O)cc1	–	–	40	–	–	–	–
C/C(=N\N1CCN(C2c3ccccc3-c3ccccc32)CC1)c1ccco1	–	–	40.9	–	–	–	–
CCN(CC)S(=O)(=O)c1ccc(C)c(NC(=O)/C=C/c2cccs2)c1	–	–	45	–	–	–	30
CCCC(O)(c1ccccc1)C(CN1CCOCC1)c1ccccc1 (stereo not given)	–	–	41	–	–	–	–
CC(C)NC(=O)c1nc2c(nnn2Cc2cccc(Cl)c2)c(=O)[nH]1	–	–	–	–	–	–	·
CC(=O)OCCc1c2ccccc2c(CCCN(C)C)c2ccccc12	–	–	40	–	–	–	–
COc1ccc(N(C)S(=O)(=O)c2cccc(C(=O)Nc3nc4ccccc4[nH]3)c2)cc1	–	–	40.7	–	–	–	–
Cc1cc2nc3c(nc2cc1C)C1(C(=O)N(C)C)CCC3(C)C1(C)C (stereo not given)	–	–	–	–	–	–	·
NNC(=O)c1ccc(COc2ccc3ccccc3c2)o1	–	–	41.9	–	–	–	–
CCCCN(C(=O)C1=COCCO1)c1c(N)n(Cc2ccccc2)c(=O)[nH]c1=O	–	·	43	–	–	–	–
O=c1ccc2c([nH]1)CCCCCCCCCC2	–	–	–	–	–	–	·
CCc1nc(C)cn1S(=O)(=O)c1cc(Br)c(C)cc1OC	–	–	44	–	–	–	–
CC(=O)N1CCN(C(=O)c2ccc(Cl)c(S(=O)(=O)N3CCCCCC3)c2)CC1	·	·	–	–	–	–	·
CCCCCCC(=O)N(O)C1CC(=O)N(c2ccc(C)cc2)C1=O (stereo not given)	–	–	70.9	–	–	106.2	44.4
O=C(Nc1ncc2c(n1)-c1ccccc1CC2)c1ccccc1	–	–	47	–	–	–	–
SMILES	SKKanGAS inh	Calb FLC	tim10-1 inh	tim23-1 inh	TIM10 inh	PfHsp90 set2	tim10-1 confirm
O=C(CSc1n[nH]c(-c2cccs2)n1)N1CCCC1	·	·	–	–	–	–	·
CCOC(=O)/C(C#N)=C1/C(=O)N(Cc2ccccc2)c2ccccc21	·	·	49	–	–	–	–
Cc1ccc(S(=O)(=O)NCC(=O)OCc2nnc(-c3ccccc3)o2)cc1	–	–	–	–	–	–	·
CN(c1ccccc1)C1CCCCC1NS(=O)(=O)c1ccc(Cl)cc1 (stereo not given)	–	–	50	–	–	–	36
Cc1ccncc1CNC(=O)c1ccccc1	·	·	·	·	·	–	·
COCCc1nc2ccc(C(=O)N(C)Cc3cccc(-n4nc(C)cc4C)c3)cc2o1	–	–	–	–	–	–	·
CCOC(=O)C1(Cc2ccccc2)CCCN(C(=O)c2ccc(-n3ccnc3)cc2)C1 (stereo not given)	–	–	–	–	–	–	·
O=C1C=C(O)c2c(O)cc(O)c(O)c2C1=O	–	–	–	–	–	–	·
Cc1ccc(SC2=C(Sc3ccc(C)cc3)C(=O)c3ccccc3C2=O)cc1	–	–	42.8	–	–	–	–
Cc1ccc(NC(=O)c2cccc3c2C(=O)N(C2CCCCC2)C3)c(C)c1	–	–	–	–	–	–	·
Cc1ccc(-c2cc(C(=O)Nc3cccnc3)c3ccccc3n2)s1	–	–	42	–	–	–	–
CCOc1ccc(NC(=O)NNC(=O)C(C)Oc2ccccc2OC)cc1 (stereo not given)	–	–	–	–	–	–	·
Cc1ccc(-c2nc(SCC(=O)N(C)c3c(N)n(Cc4ccccc4)c(=O)[nH]c3=O)n[nH]2)cc1	–	–	–	–	–	–	·
COc1ccccc1C(=O)Nc1cccc(C(=O)c2ccccc2)c1	–	–	–	–	–	–	·
O/N=C/c1ccc(OCc2ccccc2)c(Cl)c1	–	–	–	–	–	–	·
CCOc1ccc(-n2c(C)nc3cc(C(=O)NCc4ccc5c(c4)OCO5)ccc32)cc1	–	–	47	–	–	–	35
Cc1cc(Cl)ccc1NC(=O)CCC(=O)N/N=C/c1cc([N+](=O)[O-])ccc1O	–	–	–	–	–	–	·
Cc1c(Cl)cccc1NC(=O)CSc1nncn1-c1ccccn1	–	–	–	–	–	–	·
CCOc1ccc(CCNC(=O)CCn2ccc3cc(S(=O)(=O)N4CCCC4)ccc32)cc1	–	–	–	–	–	–	·
O=C(N/N=C/c1ccc[nH]1)c1cc(-c2ccc(Cl)cc2)nc2ccccc12	–	–	56	–	–	–	51
CCN(CC)C(=S)NC(=O)c1ccc(OC)c(Br)c1	–	–	44	–	–	–	–
O=C(N/N=C/c1ccc([N+](=O)[O-])o1)c1cc(-c2ccc(-c3ccccc3)cc2)nc2ccccc12	74	–	56	–	–	–	42
Oc1c(CN2CCN(c3ccccn3)CC2)cc(Cl)c2cccnc12	108	–	52	–	–	–	–
COc1ccccc1NC(=O)CCSc1nc(C)cs1	–	–	–	–	–	–	·
CCOC(=O)Cc1cc(-c2ccc(O)cc2)nc2ccc3ccccc3c12	–	–	42	–	–	–	–
COc1ccc2cc3cc(C(=O)N(C)C4CCCCC4)oc3nc2c1	–	–	45	–	–	–	–

Assay outcomes deposited in PubChem by several laboratories.
